The binders below were run against AgAbp1 (assay: SPOT peptide array binding signal intensity (averaged, normalized) (arbitrary units (background-subtracted, floor 0; scale differs between SH3 domains)); higher = stronger binding of the SH3 domain to the peptide).
In short: (§1)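 GST-fused SH3 domains from four yeast species were expressed in E. coli BL21(DE3), purified on glutathione Sepharose and incubated at 10 μg/ml overnight at 4°C in TBS-based blocking buffer on cellulose membranes carrying synthetic 15-mer peptides, with cysteines replaced by serines. Bound protein was detected with anti-GST antibody, an HRP anti-mouse secondary and luminol, then imaged and quantified with Genespotter. Binding signal is the normalized, background-subtracted spot intensity averaged over replicates, in arbitrary units that differ between domains.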

Binder | SPOT peptide array binding signal intensity
LLLLFVPDSPYDPAI | 1

Each binder was assayed against AgBbc1 in the same assay as above.
In short: as §1

Binder | SPOT peptide array binding signal intensity
LLLLFVPDSPYDPAI | 0.75

These binders were tested against AgBem1-D1 in the same assay as above.
In short: as §1

Binder | SPOT peptide array binding signal intensity
LLLLFVPDSPYDPAI | 27

Each binder was assayed against AgBzz1-D1 in the same assay as above.
In short: as §1

Binder | SPOT peptide array binding signal intensity
LLLLFVPDSPYDPAI | 17.5

The binders below were run against AgBzz1-D2 in the same assay as above.
In short: as §1

Binder | SPOT peptide array binding signal intensity
LLLLFVPDSPYDPAI | 20.5

The binders below were run against AgCyk3 in the same assay as above.
In short: as §1

Binder | SPOT peptide array binding signal intensity
LLLLFVPDSPYDPAI | 3

The binders below were run against AgFus1 in the same assay as above.
In short: as §1

Binder | SPOT peptide array binding signal intensity
LLLLFVPDSPYDPAI | 2370

What follows are binders tested against AgHof1 in the same assay as above.
In short: as §1

Binder | SPOT peptide array binding signal intensity
LLLLFVPDSPYDPAI | 2.25

Each binder was assayed against AgHse1 in the same assay as above.
In short: as §1

Binder | SPOT peptide array binding signal intensity
LLLLFVPDSPYDPAI | 277

Each binder was assayed against AgLsb1 in the same assay as above.
In short: as §1

Binder | SPOT peptide array binding signal intensity
LLLLFVPDSPYDPAI | ≤ 0

What follows are binders tested against AgLsb4 in the same assay as above.
In short: as §1

Binder | SPOT peptide array binding signal intensity
LLLLFVPDSPYDPAI | 636

What follows are binders tested against AgMyo5 in the same assay as above.
In short: as §1

Binder | SPOT peptide array binding signal intensity
LLLLFVPDSPYDPAI | 1

The binders below were run against AgNbp2 in the same assay as above.
In short: as §1

Binder | SPOT peptide array binding signal intensity
LLLLFVPDSPYDPAI | 63

Each binder was assayed against AgRvs167 in the same assay as above.
In short: as §1

Binder | SPOT peptide array binding signal intensity
LLLLFVPDSPYDPAI | 1.67

The binders below were run against AgSho1 in the same assay as above.
In short: as §1

Binder | SPOT peptide array binding signal intensity
LLLLFVPDSPYDPAI | 212

Each binder was assayed against AgSla1-D1-D2 in the same assay as above.
In short: as §1

Binder | SPOT peptide array binding signal intensity
LLLLFVPDSPYDPAI | ≤ 0

These binders were tested against AgSla1-D3 in the same assay as above.
In short: as §1

Binder | SPOT peptide array binding signal intensity
LLLLFVPDSPYDPAI | 0.5

These binders were tested against CaAbp1-D1 in the same assay as above.
In short: as §1

Binder | SPOT peptide array binding signal intensity
LLLLFVPDSPYDPAI | 11

Each binder was assayed against CaAbp1-D2 in the same assay as above.
In short: as §1

Binder | SPOT peptide array binding signal intensity
LLLLFVPDSPYDPAI | 1

Each binder was assayed against CaBbc1 in the same assay as above.
In short: as §1

Binder | SPOT peptide array binding signal intensity
LLLLFVPDSPYDPAI | ≤ 0

The binders below were run against CaBem1-D1 in the same assay as above.
In short: as §1

Binder | SPOT peptide array binding signal intensity
LLLLFVPDSPYDPAI | ≤ 0

What follows are binders tested against CaBzz1-D1 in the same assay as above.
In short: as §1

Binder | SPOT peptide array binding signal intensity
LLLLFVPDSPYDPAI | 43.5

These binders were tested against CaBzz1-D2 in the same assay as above.
In short: as §1

Binder | SPOT peptide array binding signal intensity
LLLLFVPDSPYDPAI | 19.5

These binders were tested against CaCyk3 in the same assay as above.
In short: as §1

Binder | SPOT peptide array binding signal intensity
LLLLFVPDSPYDPAI | 1

Each binder was assayed against CaFus1 in the same assay as above.
In short: as §1

Binder | SPOT peptide array binding signal intensity
LLLLFVPDSPYDPAI | 5080

These binders were tested against CaHof1 in the same assay as above.
In short: as §1

Binder | SPOT peptide array binding signal intensity
LLLLFVPDSPYDPAI | 66.8

The binders below were run against CaHse1 in the same assay as above.
In short: as §1

Binder | SPOT peptide array binding signal intensity
LLLLFVPDSPYDPAI | 92

Each binder was assayed against CaLsb1 in the same assay as above.
In short: as §1

Binder | SPOT peptide array binding signal intensity
LLLLFVPDSPYDPAI | 1.5

Each binder was assayed against CaLsb4 in the same assay as above.
In short: as §1

Binder | SPOT peptide array binding signal intensity
LLLLFVPDSPYDPAI | ≤ 0

The binders below were run against CaMyo5 in the same assay as above.
In short: as §1

Binder | SPOT peptide array binding signal intensity
LLLLFVPDSPYDPAI | 6.25

The binders below were run against CaNbp2 in the same assay as above.
In short: as §1

Binder | SPOT peptide array binding signal intensity
LLLLFVPDSPYDPAI | 264

These binders were tested against CaRvs167 in the same assay as above.
In short: as §1

Binder | SPOT peptide array binding signal intensity
LLLLFVPDSPYDPAI | 15.8

What follows are binders tested against CaRvs167-3 in the same assay as above.
In short: as §1

Binder | SPOT peptide array binding signal intensity
LLLLFVPDSPYDPAI | 3.5

The binders below were run against CaSho1 in the same assay as above.
In short: as §1

Binder | SPOT peptide array binding signal intensity
LLLLFVPDSPYDPAI | 611

The binders below were run against CaSla1-D1-D2 in the same assay as above.
In short: as §1

Binder | SPOT peptide array binding signal intensity
LLLLFVPDSPYDPAI | 6.5

The binders below were run against CaSla1-D3 in the same assay as above.
In short: as §1

Binder | SPOT peptide array binding signal intensity
LLLLFVPDSPYDPAI | 11.5

Each binder was assayed against ScAbp1 in the same assay as above.
In short: as §1

Binder | SPOT peptide array binding signal intensity
LLLLFVPDSPYDPAI | ≤ 0

What follows are binders tested against ScBbc1 in the same assay as above.
In short: as §1

Binder | SPOT peptide array binding signal intensity
LLLLFVPDSPYDPAI | 0.25

The binders below were run against ScBem1-D1 in the same assay as above.
In short: as §1

Binder | SPOT peptide array binding signal intensity
LLLLFVPDSPYDPAI | 7

These binders were tested against ScBzz1-D1 in the same assay as above.
In short: as §1

Binder | SPOT peptide array binding signal intensity
LLLLFVPDSPYDPAI | 31

These binders were tested against ScBzz1-D2 in the same assay as above.
In short: as §1

Binder | SPOT peptide array binding signal intensity
LLLLFVPDSPYDPAI | 7

These binders were tested against ScCyk3 in the same assay as above.
In short: as §1

Binder | SPOT peptide array binding signal intensity
LLLLFVPDSPYDPAI | 37

What follows are binders tested against ScFus1 in the same assay as above.
In short: as §1

Binder | SPOT peptide array binding signal intensity
LLLLFVPDSPYDPAI | 1060

The binders below were run against ScHof1 in the same assay as above.
In short: as §1

Binder | SPOT peptide array binding signal intensity
LLLLFVPDSPYDPAI | 2.25

The binders below were run against ScHse1 in the same assay as above.
In short: as §1

Binder | SPOT peptide array binding signal intensity
LLLLFVPDSPYDPAI | 662

The binders below were run against ScLsb1 in the same assay as above.
In short: as §1

Binder | SPOT peptide array binding signal intensity
LLLLFVPDSPYDPAI | ≤ 0

The binders below were run against ScLsb2 in the same assay as above.
In short: as §1

Binder | SPOT peptide array binding signal intensity
LLLLFVPDSPYDPAI | ≤ 0

What follows are binders tested against ScLsb3 in the same assay as above.
In short: as §1

Binder | SPOT peptide array binding signal intensity
LLLLFVPDSPYDPAI | ≤ 0

Each binder was assayed against ScLsb4 in the same assay as above.
In short: as §1

Binder | SPOT peptide array binding signal intensity
LLLLFVPDSPYDPAI | 1

The binders below were run against ScMyo3 in the same assay as above.
In short: as §1

Binder | SPOT peptide array binding signal intensity
LLLLFVPDSPYDPAI | ≤ 0

What follows are binders tested against ScMyo5 in the same assay as above.
In short: as §1

Binder | SPOT peptide array binding signal intensity
LLLLFVPDSPYDPAI | ≤ 0

What follows are binders tested against ScNbp2 in the same assay as above.
In short: as §1

Binder | SPOT peptide array binding signal intensity
LLLLFVPDSPYDPAI | 74

The binders below were run against ScPex13 in the same assay as above.
In short: as §1

Binder | SPOT peptide array binding signal intensity
LLLLFVPDSPYDPAI | 0.25

These binders were tested against ScRvs167 in the same assay as above.
In short: as §1

Binder | SPOT peptide array binding signal intensity
LLLLFVPDSPYDPAI | 0.333

These binders were tested against ScSho1 in the same assay as above.
In short: as §1

Binder | SPOT peptide array binding signal intensity
LLLLFVPDSPYDPAI | 1530

Each binder was assayed against ScSla1-D1-D2 in the same assay as above.
In short: as §1

Binder | SPOT peptide array binding signal intensity
LLLLFVPDSPYDPAI | ≤ 0

These binders were tested against ScSla1-D3 in the same assay as above.
In short: as §1

Binder | SPOT peptide array binding signal intensity
LLLLFVPDSPYDPAI | 27.5

These binders were tested against SpAbp1-D1 in the same assay as above.
In short: as §1

Binder | SPOT peptide array binding signal intensity
LLLLFVPDSPYDPAI | 1

What follows are binders tested against SpBbc1 in the same assay as above.
In short: as §1

Binder | SPOT peptide array binding signal intensity
LLLLFVPDSPYDPAI | ≤ 0

These binders were tested against SpBzz1-D1 in the same assay as above.
In short: as §1

Binder | SPOT peptide array binding signal intensity
LLLLFVPDSPYDPAI | 26

The binders below were run against SpBzz1-D2 in the same assay as above.
In short: as §1

Binder | SPOT peptide array binding signal intensity
LLLLFVPDSPYDPAI | 1.5

These binders were tested against SpCyk3 in the same assay as above.
In short: as §1

Binder | SPOT peptide array binding signal intensity
LLLLFVPDSPYDPAI | 25

Each binder was assayed against SpHof1 in the same assay as above.
In short: as §1

Binder | SPOT peptide array binding signal intensity
LLLLFVPDSPYDPAI | 6.25

Each binder was assayed against SpHof1-2 in the same assay as above.
In short: as §1

Binder | SPOT peptide array binding signal intensity
LLLLFVPDSPYDPAI | 5.5

What follows are binders tested against SpHof1-3 in the same assay as above.
In short: as §1

Binder | SPOT peptide array binding signal intensity
LLLLFVPDSPYDPAI | 85.5

These binders were tested against SpHse1 in the same assay as above.
In short: as §1

Binder | SPOT peptide array binding signal intensity
LLLLFVPDSPYDPAI | 1440

The binders below were run against SpLsb1 in the same assay as above.
In short: as §1

Binder | SPOT peptide array binding signal intensity
LLLLFVPDSPYDPAI | ≤ 0

What follows are binders tested against SpLsb4 in the same assay as above.
In short: as §1

Binder | SPOT peptide array binding signal intensity
LLLLFVPDSPYDPAI | 2

What follows are binders tested against SpMyo1 in the same assay as above.
In short: as §1

Binder | SPOT peptide array binding signal intensity
LLLLFVPDSPYDPAI | 3

These binders were tested against SpNbp2 in the same assay as above.
In short: as §1

Binder | SPOT peptide array binding signal intensity
LLLLFVPDSPYDPAI | 195

These binders were tested against SpPex13 in the same assay as above.
In short: as §1

Binder | SPOT peptide array binding signal intensity
LLLLFVPDSPYDPAI | 20

The binders below were run against SpRvs167 in the same assay as above.
In short: as §1

Binder | SPOT peptide array binding signal intensity
LLLLFVPDSPYDPAI | ≤ 0

These binders were tested against SpSla1-D1-D2 in the same assay as above.
In short: as §1

Binder | SPOT peptide array binding signal intensity
LLLLFVPDSPYDPAI | 3

These binders were tested against SpSla1-D3 in the same assay as above.
In short: as §1

Binder | SPOT peptide array binding signal intensity
LLLLFVPDSPYDPAI | 1

— the supplement of paper PMC4466140
